Data published in paper PMC4336329 (PLoS ONE, 2015).
Hit rate of the full screen: of about 310,000 compounds, about 14,000 (4.5%) showed an effect of 50% or more. Effects have a minus sign here. The entries come from a sample that favours strong results as a whole.

target: human ether-à-go-go-related gene (hERG) potassium channel (human, UniProt Q12809); test: primary screen, population patch clamp on CHO cells stably expressing hERG; higher = less effect of the substance
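Note: peak tail current of the secondary pulse compared with the same well before compound.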

Sequence of human ether-à-go-go-related gene (hERG) potassium channel (Q12809 whole entry, looked up): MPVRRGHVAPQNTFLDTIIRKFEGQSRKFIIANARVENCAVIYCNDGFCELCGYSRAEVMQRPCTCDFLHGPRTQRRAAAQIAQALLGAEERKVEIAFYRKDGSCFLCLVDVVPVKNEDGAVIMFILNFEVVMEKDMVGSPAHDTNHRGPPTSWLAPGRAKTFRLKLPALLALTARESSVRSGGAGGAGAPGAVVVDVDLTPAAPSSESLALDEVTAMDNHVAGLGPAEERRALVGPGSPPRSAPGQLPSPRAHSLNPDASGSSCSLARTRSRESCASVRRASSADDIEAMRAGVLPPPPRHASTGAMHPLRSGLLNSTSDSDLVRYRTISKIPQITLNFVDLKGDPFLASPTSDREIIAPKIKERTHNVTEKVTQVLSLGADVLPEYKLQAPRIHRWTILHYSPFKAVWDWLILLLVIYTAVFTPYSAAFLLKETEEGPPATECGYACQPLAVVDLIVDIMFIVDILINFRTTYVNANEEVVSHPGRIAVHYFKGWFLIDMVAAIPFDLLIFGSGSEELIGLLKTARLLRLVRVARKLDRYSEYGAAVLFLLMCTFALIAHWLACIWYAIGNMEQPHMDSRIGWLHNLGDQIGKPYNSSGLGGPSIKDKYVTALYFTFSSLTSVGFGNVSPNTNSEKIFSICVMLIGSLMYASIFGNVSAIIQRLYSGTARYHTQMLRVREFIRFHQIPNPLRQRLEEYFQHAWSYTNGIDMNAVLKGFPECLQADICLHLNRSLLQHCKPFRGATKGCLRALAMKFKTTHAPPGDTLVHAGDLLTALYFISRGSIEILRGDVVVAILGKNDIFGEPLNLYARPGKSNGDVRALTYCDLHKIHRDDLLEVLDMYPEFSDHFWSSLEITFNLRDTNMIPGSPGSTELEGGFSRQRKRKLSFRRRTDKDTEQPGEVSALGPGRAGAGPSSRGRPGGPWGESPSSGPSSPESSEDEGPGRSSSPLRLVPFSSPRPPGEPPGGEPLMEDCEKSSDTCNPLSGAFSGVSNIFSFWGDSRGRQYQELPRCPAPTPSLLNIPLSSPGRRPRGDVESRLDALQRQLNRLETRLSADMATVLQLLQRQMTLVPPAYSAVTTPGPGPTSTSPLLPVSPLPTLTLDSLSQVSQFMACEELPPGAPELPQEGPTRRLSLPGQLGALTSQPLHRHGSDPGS

SMILES	hERG current change (%, negative = inhibition) at 10uM [%]
CCOC(=O)c1c(NC=O)sc2c1CCC2	-2.89
CCN(CC)c1ccc(NC(=O)CSc2nnc(N)s2)cc1C	2.78
COc1ccc(OC)c(C(c2nnnn2Cc2ccccc2)N2CCN(C)CC2)c1.Cl (stereo not shown)	3.17
CCn1c(/C=C\c2ccccc2C)nc2ccccc2c1=O	-19.1
COC(=O)/C(=N/Nc1ccccc1C)Sc1nnc(C(O)c2ccccc2)n1-c1ccccc1 (stereo not shown)	13.3
COc1ccc(NC(=O)N(CCN2CCCC2)Cc2cc3cc(OC)c(OC)cc3[nH]c2=O)cc1	-4.32
CC(C)(C)c1ccc(C(=O)N2CCN(CCNC(=O)C(=O)NCc3ccc(Cl)cc3)CC2)cc1	-41.1
COc1ccc(OC)c(/C=C/C(=O)Oc2ccc(C(C)=O)cc2)c1	13.8
CCOc1ccccc1OCC(=O)Nc1cc(S(=O)(=O)N2CCCCC2)ccc1OC	-16
N#Cc1ccc(OCC(=O)NCC2(N3CCCCC3)CCCCC2)cc1	-78.2
O=C(c1cc2ccccc2oc1=O)N1CCN(Cc2ccc3c(c2)OCO3)CC1	-53.7
CCOC(=O)c1[nH]c2ccccc2c1N=C(C)N(CC)CC	-54.7
O=C(C1=C[C@H](c2ccc(C(F)(F)F)cc2)C[C@H](OCc2ccc(CO)cc2)O1)N1CCN(Cc2ccccc2)CC1	-15.2
CS(=O)(=O)Nc1cccc(C2=NN(S(C)(=O)=O)C(c3ccccc3)C2)c1 (stereo not shown)	-30.9
CC(Cc1cccs1)NC(=O)Nc1ccc(Cl)cc1 (stereo not shown)	1.12
Cc1ccccc1C(OCCN(C(C)C)C(C)C)c1ccccc1.O=C(O)/C=C\C(=O)O (stereo not shown)	-68.3
CC(C)=CCCC1=CCC(/C(C)=N/NC(N)=O)CC1 (stereo not shown)	-53.7
CCn1cc(/C=C(\NC(=O)c2ccc(OC)c(OC)c2)C(=O)N2CCN(C)CC2)c2ccccc21	-32.8
O=C(O)CCc1ccc(-c2ccc(F)cc2)n1NC(=O)c1ccco1	8.01
O=S(=O)(N/N=C\c1ccc(-c2ccccc2Cl)o1)c1ccccc1	10.4
CC(NC(=O)COC(=O)/C=C/c1cccc(C(F)(F)F)c1)c1ccccc1 (stereo not shown)	15.2
CC1=CC(=C(C#N)c2nc3ccccc3s2)C=C(C)N1c1ccc(F)cc1F	13.3
Cc1cccn2c(=O)c3cc(C#N)c(=NC(=O)c4cccs4)n(CCCOC(C)C)c3nc12	-80.7
CC(C)=CCN1CCN(Cc2cccn2-c2nccs2)CC1CCO (stereo not shown)	-34.1

SMILES	hERG current change (%, negative = inhibition) at 10uM [%]
O=C(COC(=O)CCCN1C(=O)c2cccc3cccc(c23)C1=O)Nc1ccc(Cl)cc1	3.07
O=C(CSc1nc2[nH]ncc2c(=O)[nH]1)Nc1ccc(Cl)c(Cl)c1	6.06
CCC(=O)Oc1cccc(C(=O)Nc2cccc(NC(=O)c3ccco3)c2)c1	-1.06
CCNCCNc1ccc([N+](=O)[O-])c2cccnc12	-22.8
CCCC(c1nnnn1CCOC)N1CCN(C(=O)c2ccco2)CC1.Cl (stereo not shown)	-4.1
COC(=O)c1cc(Br)c(=O)n(Cc2ccncc2)c1	-1.41
CCOC(=O)C1(Cc2cccc(OC)c2)CCN(C(C)COC)CC1 (stereo not shown)	5.9
CC1(C)CC(=O)C(C=NCCN2CCN(C(=O)Cc3ccccc3)CC2)=C(O)C1	-24.8
Cn1c(SCC(=O)OC2CCCCC2)nnc1-c1ccc2c(c1)OCO2	-19.7
O=C(CCN1C(=O)c2ccccc2C1=O)N1CCCCCC1	0.431
C=C(C)c1cccc(C(C)(C)NC(=O)N2CCN(CC(N)=O)CC2)c1	11.3
Cc1ccc(C)c2c1cc(C)c1nnc(SCC(=O)c3cccs3)n12	-61.5
CCn1cc(C(=O)N2CCN(c3cccc(Cl)c3)CC2)c2cc(OC)c(OC)cc2c1=O	-64.8
CC(C)n1cc(CN2CCC(n3nccc3NC(=O)CCCc3ccccc3)CC2)cn1	-26
c1ccc(CNc2ncnc3c2cnn3Cc2ccccc2)cc1	-22
Cc1ccc2nc(/C(C#N)=C\c3ccc(Oc4ccc([N+](=O)[O-])cn4)cc3)[nH]c2c1	1.61
CCC1CCCCN1CCCNC(=O)c1ccc(CS(=O)(=O)c2ccc(Br)cc2)o1 (stereo not shown)	-56.7
O=C(NCCc1ccccc1)C1CCN(S(=O)(=O)N2CCCCC2)CC1	2.19
CCOc1cc(Br)c(C=O)cc1OCC	22.1
CCc1ccc(C(=O)COC(=O)c2ccco2)cc1	9.18
Cc1ccc(-n2ncc3c2CC(C)(C)CC3NC(=O)CCc2ccncc2)cc1 (stereo not shown)	-72.2
CC(=O)Nc1ccc(Nc2ccc3c4c(cc(=O)n3C)-c3ccccc3C(=O)c24)cc1	9.74
CN(C(=O)CSc1nc2ccc([N+](=O)[O-])cc2s1)C1CCS(=O)(=O)C1 (stereo not shown)	-55.9
O=C(COC(=O)C1CCCC1)Nc1ncc(Cl)cc1Cl	5.91

SMILES	hERG current change (%, negative = inhibition) at 10uM [%]
Cc1ccc(C(=O)NCc2ccc3c(c2)OCO3)cc1S(=O)(=O)N1CCCCC1	-26.4
O=C(NCCO)/C(=C\c1ccc([N+](=O)[O-])o1)NC(=O)c1ccccc1	1.55
COc1ccc(NC(=O)c2cccc(NC(=O)c3ccccc3)c2)cc1	2
CCCC(=O)Nc1cccc(-c2cn3ccsc3n2)c1	-47.5
COc1ccc(C(=O)NC2CCCN(Cc3ccc(Cl)cc3)C2)c(OC)c1 (stereo not shown)	-79.5
CC1CCN(S(=O)(=O)c2ccc3[nH]c(=O)ccc3c2)CC1	-5.5
Cc1ccc(Nc2nc(-c3ccc(O)cc3O)cs2)nc1	11.1
O=C(c1ccco1)N1CCN(C(=O)c2cc3sccc3n2Cc2ccccc2)CC1	-55.6
COCCCn1c(SCC(=O)Nc2ccc3c(c2)OCCO3)nnc1-c1ccoc1C	-5.98
CCOc1ccc(NC(=O)CCNC(=O)c2ccco2)cc1	6.08
CCN1CCN(CC(O)COc2ccc(Cl)cc2)CC1.Cl (stereo not shown)	-36.2
O=C(Cc1csc(NC(=O)Nc2cccc(Cl)c2)n1)NCc1ccccn1	-5.14
Cc1c(Cl)cccc1N1C(=O)C2ON(c3ccccc3)C(c3cccnc3)C2C1=O (stereo not shown)	4.12
COc1ccc(C(=O)Nc2c3c(nn2-c2ccc([N+](=O)[O-])cc2)CS(=O)(=O)C3)cc1	-9.85
COc1ccc(C(=O)Nc2ccc(S(=O)(=O)N3CCCCC3)cc2)cc1OC	-9.83
O=S(=O)(c1ccccc1OC(F)(F)F)N1CCN(c2ccnc3cc(Cl)ccc23)CC1	-18.4
O=C(NCc1cccnc1)Nc1cccc(Cl)c1	15
COc1ccc(C2C(C#N)=C(N)Oc3c2c(C)nn3-c2ccccc2)cc1Cn1nc(C)c([N+](=O)[O-])c1C (stereo not shown)	-4.96
Cc1ccc(C2CC(=O)C(C=NCCN3CCN(C(=S)Nc4ccccc4)CC3)=C(O)C2)cc1 (stereo not shown)	-26.4
CC1CCC/C(=N\NC(=S)Nc2ccccc2)C1 (stereo not shown)	7.36
COc1ccc(OCCNS(=O)(=O)Cc2ccccc2)cc1	0.161
O=C(Nc1ccccc1)c1cccc(S(=O)(=O)Oc2ccc([N+](=O)[O-])cc2)c1	-56.4
O=C(NCc1cccnc1)c1ccc(COc2ccccc2Cl)cc1	4.47
Cc1ccc2oc(=O)c3cc(C(=O)NCCCN4CCCCCC4)sc3c2c1	-40.2

SMILES	hERG current change (%, negative = inhibition) at 10uM [%]
Cc1nc2sc3c(c2c(=O)o1)CCC3	4.18
N#Cc1ccccc1OCC(=O)N(Cc1nnc(-c2ccccc2Cl)o1)C1CC1	-48.7
CCCCc1ccc(NC(=O)C(=O)NCCN2CCN(C(=O)c3ccc([N+](=O)[O-])cc3)CC2)cc1	-22.4
COCCCNC(=O)c1cc2c(=O)n3cc(C)ccc3nc2nc1NCC1CCCO1 (stereo not shown)	-71.9
CCOC(=O)c1cnn2c(C)cc(-c3ccccc3)nc12	-10.4
CCOc1ccccc1N1CCN(C(=O)c2c(-c3ccccc3Cl)noc2C)CC1	2.42
Cc1nccn1-c1ccc(C(F)(F)F)cc1[N+](=O)[O-]	11.2
CC(NCC(O)COc1ccc(Br)cc1)c1ccccc1.Cl (stereo not shown)	0.452
COC(=O)CC1C(=O)NCCN1Cc1cn(-c2ccc(C)cc2)nc1-c1cccc(C)c1 (stereo not shown)	-9.55
COc1ccc(-c2nn(-c3ccccc3)cc2CNCCN2CCOC2=O)c(F)c1	-11.9
Cc1ccc(CNC(=O)COC(=O)C2CCN(S(=O)(=O)c3cccs3)CC2)cc1	-50.5
S=C(NCCCc1ccccc1)Nc1ccccc1Cl	2.38
Cc1ccc(S(=O)(=O)CCC(=O)N(Cc2nnc(-c3ccc(Cl)cc3)o2)C2CC2)cc1	-12.7
COc1ccc(CC(=O)NCc2nnc(SCc3ccc([N+](=O)[O-])cc3)n2C)cc1	-63.6
CN1CCN(CCCNC(=O)c2ccc(NC(=O)C3=CSCCO3)cc2)CC1	11.5
COc1ccc(N2CCN(c3ccc([N+](=O)[O-])cc3Cl)CC2)cc1	-12.1
CN1CCN(C(=O)CCN2C(=O)c3ccccc3C2=O)CC1	14.7
CC1CCCN(Cc2ccc(OCc3ccccc3)cc2)C1 (stereo not shown)	-43.3
O=C(COC(=O)CNC(=O)c1ccc([N+](=O)[O-])o1)Nc1ncc(C(F)(F)F)cc1Cl	-58.3
O=C(N/C(=C\c1ccc(Cl)cc1)C(=O)N1CCOCC1)c1ccco1	-31.4
O=C(CN1C(=O)NC2(CCCCCC2)C1=O)Nc1ccc2c(c1)CCC2	-5.72
CC(NC(=O)NC1CCCCC1)C(c1cccs1)N1CCN(C)CC1 (stereo not shown)	-8.03
